Inconclusive results are not listed. A call without a number means that no potency is given here. Active and inactive are the calls of the source. Calls come from the whole dose curve; as a rule, active = well fitted inhibition curve with a large enough effect; inconclusive = small, poorly fitted or top-dose-only effect; inactive = flat fitted curve, though single readings scatter.
Columns and labels:
Assay in all cases: qHTS profiling for inhibitors of Plasmodium falciparum proliferation (AID 504749); note: nearly all actives have a fitted effect of over 60% in size
Settings in all cases: P. falciparum in erythrocytes, SYBR Green DNA, 72 h; series mostly up to 28.7 µM
CP201 = tested on: CP201
Method in brief: (§1)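 SYBR Green fluorescence of parasite DNA, read after lysis and overnight dark incubation, measured growth over 72 h in erythrocyte culture at 0.3% parasitemia and 2.5% hematocrit. Data normalised to DMSO and 0.29 uM artemisinin, with plate-drift correction.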

CP203 = tested on: CP203
Method in brief: as §1

CP211 = tested on: CP211
Method in brief: as §1

CP215 = tested on: CP215
Method in brief: as §1

CP217 = tested on: CP217
Method in brief: as §1

CP237 = tested on: CP237
Method in brief: as §1

CP238 = tested on: CP238
Method in brief: as §1

CP247 = tested on: CP247
Method in brief: as §1

CP252 = tested on: CP252
Method in brief: as §1

CP256 = tested on: CP256
Method in brief: as §1

CP260 = tested on: CP260
Method in brief: as §1

CP262 = tested on: CP262
Method in brief: as §1

CP265 = tested on: CP265
Method in brief: as §1

CP266 = tested on: CP266
Method in brief: as §1

CP268 = tested on: CP268
Method in brief: as §1

CP269 = tested on: CP269
Method in brief: as §1

CP286 = tested on: CP286
Method in brief: as §1

CP291 = tested on: CP291
Method in brief: as §1

CP297 = tested on: CP297
Method in brief: as §1

CP250 = tested on: CP250
Method in brief: as §1
Potency is the fitted concentration of half-maximal effect.

Row | Structure (SMILES) | Potency (CP201) | Potency (CP203) | Potency (CP211) | Potency (CP215) | Potency (CP217) | Potency (CP237) | Potency (CP238) | Potency (CP247) | Potency (CP252) | Potency (CP256) | Potency (CP260) | Potency (CP262) | Potency (CP265) | Potency (CP266) | Potency (CP268) | Potency (CP269) | Potency (CP286) | Potency (CP291) | Potency (CP297) | Potency (CP250)
1 | Cc1ncc(C[n+]2csc(CCOP(=O)(O)O)c2C)c(N)n1 | inactive | inactive | inactive | inactive | inactive | inactive | inactive | inactive | inactive | inactive | inactive | inactive | inactive | inactive | inactive | inactive | inactive | inactive | inactive | –
2 | O=[n+]1ccn([O-])c2ccccc21 | inactive | inactive | inactive | inactive | inactive | inactive | inactive | inactive | inactive | inactive | – | inactive | inactive | inactive | inactive | inactive | inactive | inactive | inactive | inactive
3 | CCC(C(=O)NC(N)=O)c1ccccc1 (configuration not stated) | inactive | inactive | inactive | inactive | inactive | inactive | inactive | inactive | inactive | inactive | – | inactive | inactive | inactive | inactive | inactive | inactive | inactive | inactive | inactive
4 | CC(=O)Oc1cc(C(F)(F)F)ccc1C(=O)O | inactive | inactive | inactive | inactive | inactive | inactive | inactive | inactive | inactive | inactive | – | inactive | inactive | inactive | inactive | inactive | inactive | inactive | inactive | inactive
5 | Cc1nc(NS(=O)(=O)c2ccc(N)cc2)nc(C)c1Br | inactive | inactive | inactive | inactive | inactive | inactive | inactive | inactive | inactive | inactive | – | – | inactive | inactive | inactive | inactive | inactive | inactive | inactive | inactive
6 | CC(C)CCCCCCc1ccc(O)cc1 | inactive | inactive | inactive | inactive | inactive | inactive | inactive | – | inactive | inactive | inactive | inactive | inactive | inactive | inactive | inactive | inactive | inactive | inactive | inactive
7 | CN(Cc1ccccc1)Cc1ccccc1 | inactive | inactive | inactive | inactive | inactive | inactive | inactive | inactive | inactive | inactive | – | inactive | inactive | inactive | inactive | inactive | inactive | inactive | inactive | inactive
8 | O=C1N=C2SCCN2C(=O)C1Cc1ccc(Cl)cc1 (configuration not stated) | inactive | inactive | inactive | inactive | inactive | inactive | inactive | inactive | inactive | inactive | – | inactive | inactive | inactive | inactive | inactive | inactive | inactive | inactive | inactive
9 | COc1ccc(C(=O)CCC(=O)O)c2ccccc12 | inactive | inactive | inactive | inactive | inactive | inactive | inactive | – | inactive | inactive | inactive | inactive | inactive | – | inactive | inactive | inactive | inactive | inactive | inactive
10 | O=[N+]([O-])c1c(Cl)cccc1-c1c[nH]cc1Cl | inactive | inactive | inactive | inactive | inactive | inactive | inactive | inactive | inactive | inactive | – | inactive | inactive | inactive | inactive | inactive | inactive | inactive | inactive | inactive
11 | O[C@@H]([C@H](O)[C@H](O)CBr)[C@H](O)CBr | inactive | inactive | inactive | inactive | inactive | inactive | inactive | inactive | inactive | – | inactive | inactive | inactive | inactive | inactive | inactive | inactive | inactive | inactive | inactive
12 | O=c1[nH]c(=O)n([C@H]2C[C@H](O)[C@@H](CO)O2)cc1/C=C/Br | inactive | inactive | inactive | inactive | inactive | inactive | inactive | inactive | inactive | inactive | – | inactive | inactive | inactive | inactive | inactive | inactive | inactive | inactive | inactive
13 | CN(C)CCCSc1ccccc1NC(=O)/C=C/c1ccccc1 | inactive | inactive | inactive | inactive | inactive | – | inactive | inactive | inactive | inactive | inactive | inactive | inactive | inactive | – | inactive | inactive | inactive | – | inactive
14 | CC(C)=CCC/C(C)=C/C=C/C(C)=C/C=C/C(C)=C/C=C/C=C(C)/C=C/C=C(C)/C=C/C=C(\C)CCC=C(C)C | inactive | inactive | inactive | inactive | inactive | – | inactive | inactive | inactive | inactive | inactive | inactive | inactive | – | inactive | inactive | inactive | inactive | inactive | inactive
15 | CC/C=C\C/C=C\C/C=C\C/C=C\C/C=C\CCCC(=O)O | inactive | inactive | inactive | inactive | inactive | inactive | inactive | – | inactive | inactive | inactive | inactive | inactive | inactive | inactive | inactive | inactive | inactive | inactive | inactive
16 | CCCCC(CC)CCC(CC(C)C)OS(=O)(=O)O (configuration not stated) | inactive | inactive | inactive | inactive | inactive | inactive | inactive | inactive | inactive | inactive | – | inactive | inactive | inactive | inactive | inactive | inactive | inactive | inactive | inactive
17 | CCOC(=O)C1=C(COCCN)NC(C)=C(C(=O)OC)C1c1ccccc1Cl (configuration not stated) | inactive | inactive | inactive | inactive | inactive | – | inactive | inactive | inactive | inactive | inactive | inactive | inactive | inactive | inactive | inactive | inactive | inactive | inactive | inactive
18 | Cc1cccc(Nc2ncccc2C(=O)O)c1C | inactive | inactive | inactive | inactive | inactive | inactive | inactive | inactive | inactive | inactive | – | inactive | inactive | inactive | inactive | inactive | inactive | inactive | inactive | inactive
19 | CCN(CC)CCC(=O)N1c2ccccc2Sc2ccc(C(F)(F)F)cc21 | inactive | inactive | inactive | inactive | inactive | inactive | inactive | – | inactive | – | inactive | inactive | inactive | inactive | inactive | inactive | inactive | – | inactive | inactive
20 | CCCCCCCCCCCC(=O)N(CCO)CCO | inactive | inactive | inactive | inactive | inactive | inactive | inactive | inactive | inactive | inactive | inactive | – | inactive | inactive | – | inactive | inactive | inactive | inactive | inactive
21 | CO/N=C(\C(=O)N[C@@H]1C(=O)N2C(C(=O)[O-])=C(C[n+]3cccc4c3CCC4)CS[C@H]12)c1csc(N)n1 | inactive | inactive | inactive | inactive | inactive | inactive | inactive | inactive | inactive | inactive | – | inactive | inactive | inactive | – | inactive | inactive | inactive | – | inactive
22 | Cc1cc2nc3c(=O)[nH]c(=O)nc-3n(C[C@H](O)[C@H](O)[C@H](O)COP(=O)(O)OP(=O)(O)OC[C@H]3O[C@@H](n4cnc5c(N)ncnc54)[C@H](O)[C@@H]3O)c2cc1C | inactive | inactive | inactive | inactive | inactive | inactive | inactive | – | inactive | inactive | inactive | inactive | inactive | inactive | inactive | inactive | inactive | inactive | inactive | inactive
23 | C[Si](C)(C)O[Si](C)(C)C | inactive | inactive | inactive | inactive | inactive | inactive | inactive | inactive | inactive | inactive | inactive | – | inactive | – | inactive | inactive | inactive | inactive | inactive | inactive
24 | CCCCC[C@H](O)/C=C/[C@H]1[C@H](O)CC(=O)[C@@H]1C/C=C\CCCC(=O)O | inactive | inactive | inactive | inactive | inactive | inactive | inactive | inactive | inactive | inactive | – | inactive | inactive | inactive | inactive | inactive | inactive | inactive | inactive | inactive
25 | OCCCNc1ccccc1 | inactive | inactive | inactive | inactive | inactive | inactive | inactive | – | inactive | inactive | inactive | inactive | inactive | – | inactive | inactive | inactive | inactive | inactive | inactive
26 | CCOC(=O)Cc1ccc(-c2ccccc2)cc1 | inactive | inactive | inactive | inactive | inactive | inactive | inactive | inactive | – | – | inactive | inactive | 0.6 nM (active) | inactive | inactive | inactive | inactive | inactive | – | inactive
27 | c1ccc2c(c1)OCC(CN1CCCCC1)O2 (configuration not stated) | inactive | inactive | inactive | inactive | inactive | – | inactive | inactive | inactive | inactive | inactive | inactive | inactive | inactive | inactive | inactive | inactive | inactive | inactive | inactive
28 | COc1ccc(/C=C/C(=O)OCCC(C)C)cc1 | inactive | inactive | inactive | inactive | inactive | inactive | inactive | inactive | inactive | inactive | inactive | inactive | inactive | inactive | inactive | inactive | inactive | inactive | – | –
